# Screens deposited in PubChem BioAssay by NMMLSC.
# GRK2 aptamer HTS = compounds blocking aptamer binding on GRK2 – biochemical, human GRK2, bead flow cytometry, HTS, primary screen; Beta-adrenergic receptor kinase 1 (Homo sapiens), P25098; FAM-aptamer displacement from GRK2; 330,000 tested, 0.59% active; inhibition of aptamer binding, % at 10 µM; AID 488847, 2010;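 active means inhibition of aptamer binding above 40%, roughly 3 SD of noise, on plates passing a quality check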;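 further: median bead fluorescence of bound FAM aptamer so fluorescent compounds give negative values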
# Target sequence (P25098 whole entry, looked up): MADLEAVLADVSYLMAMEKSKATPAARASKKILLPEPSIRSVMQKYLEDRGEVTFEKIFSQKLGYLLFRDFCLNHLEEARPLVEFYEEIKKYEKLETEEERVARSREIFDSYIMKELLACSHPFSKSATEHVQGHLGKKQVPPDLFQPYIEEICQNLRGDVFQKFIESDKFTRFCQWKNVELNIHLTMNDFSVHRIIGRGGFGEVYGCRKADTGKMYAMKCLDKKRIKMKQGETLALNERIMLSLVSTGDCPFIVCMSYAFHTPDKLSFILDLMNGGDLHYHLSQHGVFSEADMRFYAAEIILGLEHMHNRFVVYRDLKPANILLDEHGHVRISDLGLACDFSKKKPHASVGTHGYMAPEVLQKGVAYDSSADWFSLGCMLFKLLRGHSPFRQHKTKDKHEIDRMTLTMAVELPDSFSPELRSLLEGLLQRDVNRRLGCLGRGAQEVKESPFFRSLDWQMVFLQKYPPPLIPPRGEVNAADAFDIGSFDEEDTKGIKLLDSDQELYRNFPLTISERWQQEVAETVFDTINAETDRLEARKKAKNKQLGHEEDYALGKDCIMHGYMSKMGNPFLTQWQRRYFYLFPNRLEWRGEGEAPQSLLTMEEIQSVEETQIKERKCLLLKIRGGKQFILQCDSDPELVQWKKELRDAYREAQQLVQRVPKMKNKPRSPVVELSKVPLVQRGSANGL
# MEKK2 mut-MEK5 = MEK5 binding signal on mutant MEKK2 PB1, primary screen, biochemical, multiplex bead flow cytometry, Alexa488-MEK5. 290,000 tested, 0.35% active. percent response, % at 10 µM. Alexa488-MEK5 binding to MEKK2 mutant; in the data active means percent response above about 24%, passing the limit was not always enough
# MEKK2wt PB1 HTS = modulators of MEK5 binding to wildtype MEKK2, primary screen, biochemical, multiplex bead flow cytometry, Alexa488-MEK5 | Mitogen-activated protein kinase kinase kinase 2 (Homo sapiens), Q9Y2U5 | Alexa488-MEK5 binding to MEKK2 WT; actives lie on both sides | binding response (% of control), % at 10 µM | 290,000 tested, 1.1% active; in the data active means binding response below about 67% or above about 130%
# MEKK3 PB1 HTS = modulators of MEKK3-MEK5 PB1 binding, primary screen, biochemical, wildtype MEKK3, multiplex bead flow cytometry, Alexa488-MEK5; 290,000 tested, 1.4% active; binding response (% of control), % at 10 µM; bead-based flow cytometry, Alexa488-MEK5 binding to MEKK3; actives lie on both sides; 0 = blocked by unlabeled MEK5, 100 = vehicle;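 active means binding response more than 3 SD above or below the average of its plate-row segment, actives on both sides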;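 further: Alexa488 bead fluorescence after subtracting the streptavidin-only scavenger bead signal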
# MEKK2wt confirm = modulators of MEK5 binding to wildtype MEKK2, confirmation, biochemical, single concentration, multiplex bead flow cytometry. shares compounds with MEKK3 PB1 HTS. Alexa488-MEK5 binding to MEKK2 WT; actives lie on both sides. binding response (% of control), % at 10 µM. 5,900 tested, 2.4% active. AID 1892, 2009; in the data active means binding response below about 16% or above about 210%; inactive means in between
# MEKK2mut-MEK5 = mutant MEKK2 PB1-MEK5 binding signal retest – biochemical, single concentration, multiplex bead flow cytometry, confirmation. shares compounds with MEKK3 PB1 HTS. Alexa488-MEK5 binding to MEKK2 mutant. percent response, % at 10 µM. 5,900 tested, 2% active. AID 1893, 2009; in the data active means percent response mostly above about 71%, no sharp cut-off; inactive means mostly below about 38%;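 further: higher means compound restores mutant binding toward wildtype level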
# MEKK3 confirm = MEKK3 wild-type PB1 binding to MEK5, inhibitors, confirmation, biochemical, bead multiplex flow cytometry, single concentration, wildtype. shares compounds with MEKK3 PB1 HTS. 5,900 tested, 1.8% active. AID 1894, 2009. Alexa488-MEK5 binding to MEKK3; hits give low values. binding response (% of control), % at 10 µM;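 active means binding response below 72% of control, or above a set upper limit, though filed actives all read lower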
# A number is an active result; – = inactive; · = no result given; [ ] = dose if it differs, or a comment. An excerpt weighted towards active compounds, which were near 2.5% of everything screened.
SMILES,GRK2 aptamer HTS,MEKK2 mut-MEK5,MEKK2wt PB1 HTS,MEKK3 PB1 HTS,MEKK2wt confirm,MEKK2mut-MEK5,MEKK3 confirm
CC1(C)Cc2nc(N3CCCC3)c(C#N)cc2CO1,–,–,–,129,–,–,–
CCCCCc1cc(=O)oc2c(C(CCN(CC)CC)c3ccc(OC)cc3)c(OC)cc(OC)c12 (stereo not given),–,29.0,182.0,–,–,–,–
NC1=NC[C@H](CC2CCCCC2)N1CCc1cc(C(F)(F)F)cc(C(F)(F)F)c1,–,25,156,–,–,–,–
O=C(NN1C(=O)c2cc(Br)ccc2NC1c1cc(Br)cc(Br)c1O)c1ccncc1 (stereo not given),–,–,–,133,–,–,–
CCN1CCN(Cc2ccc(NC(=O)c3cc(NC(=O)c4cncc(-c5ccc(C#N)cc5)c4)cc(OC)c3)cc2C(F)(F)F)CC1,·,131.0,189.0,–,–,–,38.0
COc1ccc(Cn2c(SCc3ccccc3C)nc3cc(OC)c(OC)cc3c2=N)cc1,–,96,278,–,252,79,–
CC(C)(C)CC(=O)Nc1cc(S(=O)(=O)N2CCCCCC2)ccc1Cl,–,–,–,–,·,·,·
CCc1ccc(-c2cc(C)no2)cc1S(=O)(=O)N1CCN(c2ccccc2)CC1,–,–,–,–,·,·,·
CCOC(=O)c1sc2c(c1C)c(=O)n(CCO)c(=O)n2Cc1ccccc1,–,–,–,–,·,·,·
CCOc1ccc(NC(=O)CN2CCN(CC(=O)Nc3cc(OC)cc(OC)c3)CC2)cc1,–,25.0,–,–,–,–,–
OCC[C@H]1C[C@H](O)[C@@H](O)[C@@]2(Cc3ccccc3O2)O1,–,·,·,·,·,·,·
COc1ccc(Nc2nc(-c3ccccc3)c3ccccc3n2)cc1,–,–,–,–,·,·,·
O=C1[C@H]2CCCC[C@H]2C(=O)N1CCCCN1CCN(c2nsc3ccccc23)CC1,–,–,–,–,·,·,·
CCc1noc(C)c1C(=O)N(CC)c1nc2c(C)cccc2s1,–,·,·,·,·,·,·
O=C(NCc1cn(-c2ccccc2)nc1-c1ccccc1)c1cccc([N+](=O)[O-])c1,–,–,–,–,·,·,·
CC(=O)Nc1ccc(S(=O)(=O)N(C)CC(=O)OC(C)C(=O)N(C)Cc2ccccc2)cc1 (stereo not given),–,–,–,–,·,·,·
O=C(CSc1cn(CCNC(=O)c2cccs2)c2ccccc12)NCc1ccccc1,–,–,–,–,·,·,·
CCOc1ccc(NC(=O)CC2C(=O)N(c3ccc(OC)cc3)C(=O)N2CCc2cccs2)cc1 (stereo not given),–,–,–,–,·,·,·
COc1cc(C2C(C#N)=C(N)Oc3c2c(-c2ccccc2)nn3-c2ccccc2)cc(OC)c1OC (stereo not given),–,–,–,–,·,·,·
CC(C)[C@H]1C(=O)Nc2ccccc2N1C(=O)N[C@@H](Cc1ccccc1)C(=O)N[C@@H](Cc1ccccc1)C(=O)O,–,–,–,–,·,·,·
CCc1sc(-c2c(C#N)c(N)nc3c2CCCCCC3)cc1[N+](=O)[O-],–,–,1.0[inhibitor],1.0[inhibitor],–,–,–
Cc1ccc(C(=O)NCCc2nnc3ccc(SCC(=O)NCc4ccc(F)cc4)nn23)cc1,–,–,–,–,·,·,·
CCOC(=O)C1CCCN(C(=O)Nc2c(-c3ccccc3)noc2C)C1 (stereo not given),–,–,–,–,·,·,·
CN1CCN(CCCCOc2ccccc2C=O)CC1,–,–,200,128,–,–,–
COCCN(C(=O)c1cc(OC)c(OC)c(OC)c1)c1c(N)n(Cc2ccccc2)c(=O)[nH]c1=O,–,–,–,–,·,·,·
SMILES,GRK2 aptamer HTS,MEKK2 mut-MEK5,MEKK2wt PB1 HTS,MEKK3 PB1 HTS,MEKK2wt confirm,MEKK2mut-MEK5,MEKK3 confirm
COc1ccc(NC(=S)N2CCCC2)cc1,–,–,–,59[inhibitor],–,–,–
COc1ccc(/C=C(\NC(=O)c2ccc(OC)cc2)C(=O)N2CCCCC2)cc1,–,–,–,–,·,·,·
COc1ccc(-c2cc(Cl)cc3c(=O)c4ccccc4n(C)c23)cc1F,–,–,66[inhibitor],–,–,–,–
Cc1cccc(NC(=S)NCCc2c[nH]c3ccccc23)c1,–,–,–,128,–,–,–
Cn1c(N/N=C\c2cccc(O)c2)cc(=O)n(C)c1=O,–,–,–,146.0,–,–,–
CC(C)N=c1cc2n(-c3ccc(Cl)cc3)c3ccccc3nc-2cc1Nc1ccc(Cl)cc1,–,–,–,70.0[inhibitor],–,–,53.0
CCOc1ccc(N(CC(=O)N2CCOCC2)S(=O)(=O)c2ccc(SC)cc2)cc1,–,–,–,–,·,·,·
C#CCn1cc(Cl)cc(C(=O)Nc2ccccc2)c1=O,–,–,–,–,·,·,·
CCOC(=O)c1c(-c2ccc(F)cc2)csc1/N=C/N(C)C,–,–,–,129,–,–,–
COc1ccc(C=NNc2ccc(S(=O)(=O)Nc3ccccc3C(=O)O)cc2[N+](=O)[O-])c(OC)c1,–,·,·,·,·,·,·
O=c1cc(CSc2nnc(COc3ccccc3)o2)c2ccccc2[nH]1,–,–,–,125,–,–,–
COc1cc(C(=O)Nc2ccc3c(c2)Cc2ccccc2-3)cc(OC)c1OC,–,–,–,135,–,–,–
Cc1cc(OCC(=O)NC(C)(C)C)ccc1Cl,–,–,–,128,–,–,–
CC1CCCCC1NC(=O)CO/N=C/c1ccccc1OC(F)F (stereo not given),–,–,–,71[inhibitor],–,–,–
O=c1[nH]c2ccc(NC(=S)NCCc3ccccc3)cc2[nH]1,–,–,44[inhibitor],41[inhibitor],–,–,–
N#C/C(=C/c1ccc(N2CCCCC2)o1)C(=O)Nc1ccc(Cl)cc1,–,–,–,–,·,·,·
CC(C)c1ccccc1-n1c(SCC(=O)N2CCc3ccccc3C2)nc2ccccc2c1=O,–,–,–,155,–,–,–
O=C(NCc1ccco1)c1ccc(S(=O)(=O)N2CCCCCC2)cc1,–,·,·,·,·,·,·
COc1ccccc1N1CCN(C(=O)c2ccc3[nH]c4c(c3c2)CCCC4)CC1,–,–,–,145.0,–,–,–
CCOC(=O)n1c(O)c(N=NC(N)=S)c2cc(C)ccc21,–,–,–,68[inhibitor],–,–,–
CCOC(=O)c1sc2nc3c(SCC(=O)O)cc(C(=O)c4cc(F)ccc4O)cn3c(=O)c2c1C,–,–,–,–,·,·,·
COc1ccc(OC)c(-n2c(SCC(=O)Nc3cccc(S(N)(=O)=O)c3)nc3ccccc3c2=O)c1,–,–,–,–,·,·,·
O=C(OC(c1ccccc1)c1nccc2ccccc12)c1cc([N+](=O)[O-])cc([N+](=O)[O-])c1 (stereo not given),–,–,–,–,·,·,·
CC(=O)OC1CC(C)N(C(=O)c2ccccc2)c2ccc(C)cc21 (stereo not given),–,–,–,–,·,·,·
